# Assay outcomes deposited in PubChem by National Center for Advancing Translational Sciences (NCATS).
# The full list was thinned out, with hits kept by preference.
# nsP2pro primary: inhibitors of chikungunya virus nsP2 protease. Q8JUX6. FRET peptide cleavage, nsP2pro, fluorescence 1 h. Potency, µM (series often up to 24.9 µM), without a hit: top-dose activity change, negative = inhibition, actives largely listed as inhibitors. 31,000 compounds, 1.1% hits. AID 1964107; further: nearly all actives have a fitted effect of over 60% in size
#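 Enzyme 150 nM, substrate 2.5 uM (both final); Tris-HCl 10 mM pH 8.0 + 0.01% Tween 20; cpd up to 25 uM, 7 pts; 15 min preinc., 1 h RT; fluorescence ex 525/em 598.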
# CHIKV nsP2 cell: inhibits CHIKV nsP2 protease in cells; Potency, µM (series often up to 51.1 µM), without a hit: at the top dose activity change, negative = inhibition, actives largely listed as inhibitors; shares compounds with nsP2pro primary; cell-based CHIKV nsP2 protease reporter assay; 450 compounds, 10% hits; AID 1964100; further: nearly all actives have a fitted effect of over 70% in size
# CHIKV NSP2 FL: full-length CHIKV NSP2 protease inhibition, selectivity. Potency, µM (series often up to 50.7 µM), for the others: top-dose activity change, negative = inhibition, hits mostly inhibitors. Full-length CHIKV NSP2 protease enzymatic counterscreen. 410 compounds, 39% hits. shares compounds with nsP2pro primary; further: nearly all actives have a fitted effect of over 65% in size
# Furin counter: human furin inhibition, counterscreen for nsP2pro inhibitors; shares compounds with nsP2pro primary; Recombinant human furin enzymatic counterscreen, fluorogenic substrate; Potency, µM (top dose mostly 50.6 µM), for the others: at the top dose activity change, negative = inhibition, most hits filed as inhibitors; 410 compounds, 6% hits; AID 1964102
# nsP2 NS23 pep: selectivity test for CHIKV nsP2 protease inhibitors: endogenous NS2/3 peptide. shares compounds with nsP2pro primary. Potency, µM (titrated, usually from 51 µM), without a hit: at the top dose activity change, negative = inhibition, most hits filed as inhibitors. 410 compounds, 34% hits. Purified CHIKV nsP2 protease, endogenous NS2/3 peptide cleavage; further: nearly all actives have a fitted effect of over 55% in size
# Papain counter: inhibits papain in a CHIKV nsP2 protease selectivity counterscreen. AID 1964104. Potency, µM (highest dose often 51 µM), without a hit: at the top dose activity change, negative = inhibition, most hits filed as inhibitors. shares compounds with nsP2pro primary. 410 compounds, 5% hits. purified papain protease activity, enzymatic inhibition
# nsP2pro confirm: CHIKV nsP2 protease inhibition, confirmatory qHTS; shares compounds with nsP2pro primary; CHIKV nsP2 protease enzymatic activity, qHTS; Potency, µM (highest dose often 25.5 µM), inactives show at the highest dose activity change, negative = inhibition, most hits filed as inhibitors; 410 compounds, 43% hits; further: nearly all actives have a fitted effect of over 75% in size
# HCV NS3 4A cs: HCV NS3/4A protease inhibition, counterscreen. shares compounds with nsP2pro primary. HCV NS3/4A protease biochemical counterscreen. Potency, µM (titrated, usually from 50.9 µM), hits mostly inhibitors. 410 compounds, 20% hits. AID 1964106; further: nearly all actives have a fitted effect of over 55% in size
# * = called active by the depositor; i = inactive; ? = inconclusive; [ ] = another dose, or the depositor's remark. The call rests on the fitted dose curve. On the % scale 0 is the no-effect control and ±100 the full control effect; potency means the concentration at half of the fitted maximal effect.
SMILES,nsP2pro primary,others
CCOC(=O)N1CCN(Cc2nc3cc(NC(=O)c4cccc(C)c4)ccc3n2C(C)C)CC1,2%,
OCc1ccc(-c2ccc3ncnc(NCc4nccs4)c3c2)o1,8.9µM*,CHIKV nsP2 cell=?;CHIKV NSP2 FL=10µM*;Furin counter=-13%;nsP2 NS23 pep=21µM*;Papain counter=17%;nsP2pro confirm=?;HCV NS3 4A cs=3.7µM*
OC[C@H]1O[C@H](O)[C@H](O)[C@@H](O)[C@@H]1O,-11%,
Cc1ccc(S(=O)(=O)Nc2cnccc2C(=O)Nc2nc(-c3ccc4c(c3)CCCC4)cs2)cc1,i,
Cc1c(C(=O)OC2CCCCC2)[nH]c2c1C(=O)CC(c1ccccc1Cl)C2 (stereo unspecified),-15%,
CCc1cc(C(=O)N2CCN(c3ccccc3)CC2)no1,-2%,
Cc1cnc(CCN)n1Cc1ccccc1,i,
